DAX1 inh-1 = DAX1 (NR0B1) inhibitors, primary screen, cell-based, HEK293, Gal4-DAX1, luciferase luminescence | Nuclear receptor subfamily 0 group B member 1 (Homo sapiens), P51843 | HEK293 Gal4-DAX1 luciferase reporter | inhibition, % at 6.75 µM | 340,000 compounds, 0.99% hits | AID 504766, 2011;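 active means inhibition above the mean over all tested compounds plus 3 SD, cut at about 4.2% in these data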;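 further: 0% = DAX1-transfected cells with DMSO and 100% = empty-vector control cells with DMSO; inhibition shows as a rise in luminescence from relieved DAX1 repression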
Target sequence (P51843 207-470 limits assumed): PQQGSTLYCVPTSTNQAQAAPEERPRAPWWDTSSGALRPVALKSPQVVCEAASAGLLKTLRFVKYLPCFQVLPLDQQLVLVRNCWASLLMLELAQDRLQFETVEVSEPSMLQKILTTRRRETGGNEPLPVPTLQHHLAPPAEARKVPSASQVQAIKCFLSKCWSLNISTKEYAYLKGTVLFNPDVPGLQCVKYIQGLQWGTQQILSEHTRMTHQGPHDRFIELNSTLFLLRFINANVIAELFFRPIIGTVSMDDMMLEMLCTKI
hgDAF-12 ag = H. glycines DAF-12 receptor agonists, primary screen, cell-based, luminescence, HEK293, GAL4 fusion, UAS-luciferase. Nuclear hormone receptor DAF-12 (Heterodera glycines), GAL4 fusion. HEK293 GAL4-hgDAF12 UAS-luciferase reporter, agonist luminescence; normalized to butyrate control. activation, % at 6.8 µM. 370,000 compounds, 1.8% hits;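 active means activation above a cutoff set at the mean of all screened compounds plus 3 SD, cut at about 10% in these data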;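 further: 0% = DMSO wells and 100% = sodium butyrate wells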
SMARCA2 activ = SMARCA2 (BRM) function activators, primary screen, cell-based, luminescence, high throughput | MG213 cells, MMTV-luciferase reporter, dexamethasone, overnight | activation, % at 9.1 µM | 370,000 compounds, 1% hits | AID 652017, 2013; in the data active means activation above about 7.8%;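 further: 0% = vehicle wells and 100% = reference activator wells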
DAX1 inh-2 = DAX1 (NR0B1) inhibitors on StAR promoter, primary screen, cell-based, luminescence, SF-1 (NR5A1), full-length DAX-1. 370,000 compounds, 1.1% hits. inhibition, % at 6.8 µM. HEK293T StAR-luciferase reporter, SF-1/DAX-1 repression relief;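 active means inhibition above the mean over all tested compounds plus 3 SD, cut at about 3.6% in these data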;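 further: 0% = DAX-1 cells with DMSO and 100% = cells lacking DAX-1 with DMSO; higher inhibition means more luminescence from relief of DAX-1 repression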
ssDAF-12 act = S. stercoralis DAF-12 nuclear receptor activators, primary screen, cell-based, luminescence, HEK293, GRIP1 co-expression, lit1-tk-luc; Nuclear hormone receptor DAF-12 (Strongyloides stercoralis); HEK293 ssDAF-12/GRIP1 lit1-tk-luc reporter; % of 3 µM dafachronic acid response; activation, % at 6.8 µM; 370,000 compounds, 1% hits; AID 652126, 2013;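 active means activation above the mean over all tested compounds plus 3 SD, cut at about 0.9% in these data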;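 further: 0% = DMSO-only wells and 100% = 3 µM delta7-dafachronic acid wells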
hcDAF-12 act = H. contortus DAF-12 nuclear receptor activators, primary screen, cell-based, luminescence, HEK293, lit1-tk-luc reporter; HEK293 hcDAF-12 lit1-tk-luc reporter; 0% DMSO, 100% Δ7-dafachronic acid; activation, % at 6.8 µM; 370,000 compounds, 1.4% hits; AID 652067, 2013;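 active means activation above the mean of all tested compounds plus 3 SD, cut at about 5.5% in these data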;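 further: 100% = response to 3 µM Δ7-dafachronic acid high control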
Numbers without * were called inactive. A selection: hits, their analogues and other compounds. The true share with any hit is near 4.8%.

How did COC(=O)C1CN(Cc2ccc(C)cc2)CCS(=O)(=O)N1Cc1cn(Cc2ccc(Cl)cc2)nn1 (stereo unspecified) do in these assays?
hgDAF-12 ag: 1; SMARCA2 activ: -4; DAX1 inh-2: -1; ssDAF-12 act: -1; hcDAF-12 act: -1

How did CC(=O)OC[C@H]1O[C@H](C#Cc2ccc(C(C)(C)C)cc2)C=C[C@H]1OC(=O)Nc1ccccc1 do in these assays?
hgDAF-12 ag: 3; SMARCA2 activ: -8; DAX1 inh-2: 0; ssDAF-12 act: -1; hcDAF-12 act: 0

Results for N/C(=N\OC(=O)c1cccs1)c1cccnc1 ?
DAX1 inh-1: 3; hgDAF-12 ag: 3; SMARCA2 activ: 7; DAX1 inh-2: 1; ssDAF-12 act: -1; hcDAF-12 act: 3

Results for COc1ccc2c(c1)CC/C2=N\NC(=O)c1ccccc1 ?
DAX1 inh-1: 3; hgDAF-12 ag: 9; SMARCA2 activ: 2; DAX1 inh-2: 1; ssDAF-12 act: -1; hcDAF-12 act: 3

Results for O=c1[nH]c(NCCO)nc2c1C1(CCCC1)Cc1ccccc1-2 ?
DAX1 inh-1: 1; hgDAF-12 ag: 0; SMARCA2 activ: -4; DAX1 inh-2: 0; ssDAF-12 act: -1; hcDAF-12 act: -1

Results for COc1ccc(CNC(=O)c2ccc(CS(=O)(=O)c3ccc(Br)cc3)o2)cc1 ?
DAX1 inh-1: 6.2*; hgDAF-12 ag: 3; SMARCA2 activ: -1; DAX1 inh-2: -1; ssDAF-12 act: -1; hcDAF-12 act: -2

How did CC(C)c1ccc(NC(=O)CCNC(=O)N2CC(=O)Nc3ccccc32)cc1 do in these assays?
DAX1 inh-1: 0; hgDAF-12 ag: 0; SMARCA2 activ: -1; DAX1 inh-2: 3.9*; ssDAF-12 act: -1; hcDAF-12 act: -1

How did CC(C)Cn1nc(NC(=O)c2cccs2)c2cc3ccccc3nc21 do in these assays?
DAX1 inh-1: 5.5*; hgDAF-12 ag: 1; SMARCA2 activ: 1; DAX1 inh-2: 0; ssDAF-12 act: -2; hcDAF-12 act: -1

How did CCCCC[n+]1ccn(-c2nc3ccccc3nc2[N-]S(=O)(=O)c2ccccc2)c1 do in these assays?
DAX1 inh-1: 3; hgDAF-12 ag: 1; SMARCA2 activ: -3; DAX1 inh-2: 1; ssDAF-12 act: 0; hcDAF-12 act: 1

How did O=C(NCCc1ccccc1)OCc1cn(Cc2ccccc2Cl)nn1 do in these assays?
hgDAF-12 ag: 1; SMARCA2 activ: -2; DAX1 inh-2: 0; ssDAF-12 act: -1; hcDAF-12 act: -2

How did COc1ccc(Cl)cc1N1C(=O)CC(Sc2ccccc2N)C1=O (stereo unspecified) do in these assays?
DAX1 inh-1: 1; hgDAF-12 ag: 3; SMARCA2 activ: -5; DAX1 inh-2: 0; ssDAF-12 act: 1.6*; hcDAF-12 act: -1

What do the screens show for `O=C(COC(=O)C1CC1)Nc1ccc(N=Nc2ccccc2)cc1`?
DAX1 inh-1: 2; hgDAF-12 ag: 13*; SMARCA2 activ: 1; DAX1 inh-2: 3; ssDAF-12 act: 1; hcDAF-12 act: 4

How did c1coc(CSc2ncnc3c2oc2ccccc23)c1 do in these assays?
DAX1 inh-1: 5.7*; hgDAF-12 ag: 5; SMARCA2 activ: 4; DAX1 inh-2: 0; ssDAF-12 act: 0; hcDAF-12 act: 3

Results for S=C(NN=C(c1ccccc1)c1ccccn1)N(Cc1ccccn1)Cc1ccccn1 ?
DAX1 inh-1: -5; hgDAF-12 ag: -9; SMARCA2 activ: 0; DAX1 inh-2: -7; ssDAF-12 act: -2; hcDAF-12 act: -4

Results for COc1ccc2sc(NC(C)=O)nc2c1 ?
DAX1 inh-1: 2; hgDAF-12 ag: 11*; SMARCA2 activ: 2; DAX1 inh-2: 3; ssDAF-12 act: 0; hcDAF-12 act: 2

How did CC(=O)N(/C=C1\SC(=S)N(c2ccccc2)C1=O)c1ccccc1 do in these assays?
DAX1 inh-1: 0; hgDAF-12 ag: -2; SMARCA2 activ: 2; DAX1 inh-2: 0; ssDAF-12 act: 1.9*; hcDAF-12 act: 0

How did COc1ccc(-c2nnc(N(C)C(=O)C3CCOC3)s2)cc1 (stereo unspecified) do in these assays?
DAX1 inh-1: 1; hgDAF-12 ag: 6; SMARCA2 activ: 6; DAX1 inh-2: 0; ssDAF-12 act: -1; hcDAF-12 act: 0

Results for CC(=O)Nc1ccccc1C(F)(F)F ?
DAX1 inh-1: 4.3*; hgDAF-12 ag: 1; SMARCA2 activ: 1; DAX1 inh-2: 0; ssDAF-12 act: -1; hcDAF-12 act: 0

How did O=c1oc2ccccc2n1CCCOc1ccccc1 do in these assays?
DAX1 inh-1: 2; hgDAF-12 ag: 11*; SMARCA2 activ: 5; DAX1 inh-2: 2; ssDAF-12 act: -1; hcDAF-12 act: 1

What do the screens show for `COc1ccccc1OCC(=O)Nc1ccc(S(=O)(=O)Nc2nccs2)cc1`?
DAX1 inh-1: -2; hgDAF-12 ag: -3; SMARCA2 activ: -1; DAX1 inh-2: 0; ssDAF-12 act: -1; hcDAF-12 act: -1

How did O=C1C(Cl)=C(NCCc2ccccc2)C(=O)N1CCc1ccccc1 do in these assays?
DAX1 inh-1: 1; hgDAF-12 ag: 2; SMARCA2 activ: 7.9*; DAX1 inh-2: 0; ssDAF-12 act: -1; hcDAF-12 act: -1

How did Cn1cc(CC(=O)NCc2ccc(F)cc2)c2ccccc21 do in these assays?
DAX1 inh-1: -1; hgDAF-12 ag: -1; SMARCA2 activ: 7; DAX1 inh-2: 1; ssDAF-12 act: -1; hcDAF-12 act: -2

Results for O=C(OCc1cn(Cc2ccccc2F)nn1)N1CCOCC1 ?
hgDAF-12 ag: -1; SMARCA2 activ: 0; DAX1 inh-2: -1; ssDAF-12 act: -1; hcDAF-12 act: -2

What do the screens show for `COC(=O)c1cccc(Cn2ccc3ccc(-c4ccc5ccn(C(=O)c6ccc(C)cc6)c5c4)cc32)c1`?
hgDAF-12 ag: -2; SMARCA2 activ: -2; DAX1 inh-2: -1; ssDAF-12 act: -1; hcDAF-12 act: 0

How did C#CCn1c(C)cc(C)c(S(=O)(=O)c2ccccc2)c1=O do in these assays?
DAX1 inh-1: 3; hgDAF-12 ag: 11*; SMARCA2 activ: 3; DAX1 inh-2: 3; ssDAF-12 act: -1; hcDAF-12 act: 2

How did c1ccc(-c2nnc(-c3ccccc3)nn2)cc1 do in these assays?
hgDAF-12 ag: 9; SMARCA2 activ: 2; DAX1 inh-2: 1; ssDAF-12 act: 1.0*; hcDAF-12 act: 5
